Assay results reported in PubChem BioAssay (NCATS).
Records with an inconclusive call do not appear. Where a call stands in place of a potency, no number is given. Activity calls are given as the source filed them. The call rests on the fitted dose curve; in most records, active means well fitted inhibition curve with a large enough effect; inconclusive means small, poorly fitted or top-dose-only effect; inactive means flat fitted curve, though single readings scatter.

How the values were obtained:
Assay in all cases: qHTS profiling for inhibitors of Plasmodium falciparum proliferation (AID 504749); further: nearly all actives have a fitted effect of over 60% in size
Details in all cases: P. falciparum in erythrocytes, SYBR Green DNA, 72 h; series mostly up to 28.7 µM
CP315 = test system: CP315
Summary of the method: (§1)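 In a 72 h erythrocytic culture (37 C, humidified, 5% CO2) at 2.5% hematocrit and 0.3% starting parasitemia, compounds were tested; SYBR Green I in detergent lysis buffer stained parasite DNA overnight.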

CP325 = test system: CP325
Summary of the method: as §1

CP329 = test system: CP329
Summary of the method: as §1

CP335 = test system: CP335
Summary of the method: as §1

DFO2036 = test system: DFO2036
Summary of the method: as §1

DIV14 = test system: DIV14
Summary of the method: as §1

DIV17 = test system: DIV17
Summary of the method: as §1

DIV30 = test system: DIV30
Summary of the method: as §1

Dd2 = test system: Dd2
Summary of the method: as §1

ECU = test system: ECU
Summary of the method: as §1

FAB9 = test system: FAB9
Summary of the method: as §1

GB4 = test system: GB4
Summary of the method: as §1

HB3 = test system: HB3
Summary of the method: as §1

JCK = test system: JCK
Summary of the method: as §1

N140 = test system: N140
Summary of the method: as §1

P93_24 = test system: P93_24
Summary of the method: as §1

PAD = test system: PAD
Summary of the method: as §1

PC15 = test system: PC15
Summary of the method: as §1

ICS = test system: ICS
Summary of the method: as §1

P94_40 = test system: P94_40
Summary of the method: as §1
Potency means the concentration at half of the fitted maximal effect.

SMILES | Potency (CP315) | Potency (CP325) | outcome (CP329) | Potency (CP335) | Potency (DFO2036) | Potency (DIV14) | Potency (DIV17) | Potency (DIV30) | Potency (Dd2) | Potency (ECU) | Potency (FAB9) | Potency (GB4) | Potency (HB3) | Potency (JCK) | Potency (N140) | Potency (P93_24) | Potency (PAD) | Potency (PC15) | Potency (ICS) | Potency (P94_40)
NNCCc1ccccc1 | inactive | inactive | inactive | inactive | inactive | inactive | inactive | inactive | inactive | inactive | inactive | inactive | inactive | inactive | inactive | inactive | inactive | inactive | – | –
Cc1[nH]c(=O)c(C#N)cc1-c1ccc2nccn2c1 | inactive | inactive | inactive | inactive | inactive | inactive | inactive | inactive | inactive | inactive | inactive | inactive | inactive | inactive | inactive | inactive | inactive | inactive | inactive | inactive
O=C1CCC(N2C(=O)c3ccccc3C2=O)C(=O)N1 (stereo not drawn) | inactive | inactive | inactive | inactive | inactive | inactive | inactive | inactive | inactive | inactive | inactive | inactive | inactive | inactive | inactive | inactive | inactive | inactive | inactive | inactive
Cc1ccc(N(CC2=NCCN2)c2cccc(O)c2)cc1 | inactive | inactive | inactive | inactive | inactive | inactive | inactive | inactive | inactive | inactive | inactive | inactive | inactive | inactive | inactive | inactive | inactive | inactive | inactive | inactive
NCCCC(N)(C(=O)O)C(F)F (stereo not drawn) | inactive | inactive | inactive | inactive | inactive | inactive | inactive | inactive | inactive | inactive | inactive | inactive | inactive | inactive | inactive | inactive | inactive | inactive | inactive | inactive
O=c1[nH]cnc2[nH]ncc12 | inactive | inactive | inactive | inactive | inactive | inactive | inactive | inactive | inactive | inactive | inactive | inactive | inactive | inactive | inactive | inactive | inactive | inactive | inactive | inactive
NCCc1ccc(O)c(O)c1 | inactive | inactive | inactive | inactive | inactive | inactive | inactive | inactive | inactive | inactive | inactive | inactive | inactive | inactive | – | inactive | inactive | inactive | inactive | inactive
N=c1nc(N2CCCCC2)cc(N)n1O | inactive | inactive | inactive | inactive | inactive | inactive | inactive | inactive | inactive | inactive | inactive | inactive | inactive | inactive | inactive | inactive | inactive | inactive | inactive | inactive
Nc1nc2c(ncn2COCCO)c(=O)[nH]1 | inactive | inactive | inactive | inactive | inactive | inactive | inactive | inactive | inactive | inactive | inactive | inactive | inactive | inactive | inactive | inactive | inactive | inactive | inactive | inactive
CC(=O)Oc1ccccc1C(=O)O | inactive | inactive | inactive | inactive | inactive | inactive | inactive | inactive | inactive | inactive | inactive | inactive | inactive | inactive | inactive | inactive | inactive | inactive | inactive | inactive
Clc1cccc(Cl)c1NC1=NCCN1 | inactive | inactive | inactive | inactive | inactive | inactive | inactive | inactive | inactive | inactive | inactive | inactive | inactive | inactive | inactive | inactive | inactive | inactive | inactive | inactive
NS(=O)(=O)c1cc2c(cc1Cl)NC=NS2(=O)=O | inactive | inactive | inactive | inactive | inactive | inactive | inactive | inactive | inactive | inactive | inactive | inactive | inactive | inactive | inactive | inactive | inactive | inactive | inactive | inactive
Oc1ccc(C2CNCCc3c2cc(O)c(O)c3Cl)cc1 (stereo not drawn) | inactive | inactive | inactive | inactive | inactive | inactive | inactive | inactive | inactive | inactive | inactive | – | inactive | inactive | inactive | inactive | inactive | inactive | – | inactive
Cc1cn[nH]c1 | inactive | inactive | inactive | inactive | inactive | inactive | inactive | inactive | inactive | inactive | inactive | inactive | inactive | inactive | inactive | inactive | inactive | inactive | inactive | inactive
CCc1ccc(CCOc2ccc(CC3SC(=O)NC3=O)cc2)nc1 (stereo not drawn) | inactive | inactive | inactive | inactive | inactive | inactive | inactive | inactive | inactive | inactive | inactive | inactive | inactive | inactive | inactive | inactive | inactive | inactive | inactive | inactive
N#Cc1ccc(C(c2ccc(C#N)cc2)n2cncn2)cc1 | inactive | inactive | inactive | inactive | inactive | inactive | inactive | inactive | inactive | inactive | inactive | inactive | inactive | inactive | inactive | inactive | inactive | inactive | inactive | inactive
CC(C)NCC(O)COc1ccc(COCCOC(C)C)cc1 (stereo not drawn) | inactive | inactive | inactive | inactive | inactive | inactive | inactive | inactive | inactive | inactive | inactive | inactive | inactive | inactive | inactive | inactive | inactive | inactive | inactive | inactive
CCCCNc1cc(C(=O)O)cc(S(N)(=O)=O)c1Oc1ccccc1 | inactive | inactive | inactive | inactive | inactive | inactive | inactive | inactive | inactive | inactive | inactive | inactive | inactive | inactive | inactive | inactive | inactive | inactive | inactive | inactive
Cc1[nH]c(=O)c(C#N)cc1-c1ccncc1 | inactive | inactive | inactive | inactive | inactive | inactive | inactive | inactive | inactive | inactive | inactive | inactive | inactive | inactive | inactive | inactive | inactive | inactive | inactive | inactive
N[C@@H]1CONC1=O | inactive | inactive | inactive | inactive | inactive | inactive | inactive | inactive | inactive | inactive | inactive | inactive | inactive | inactive | inactive | inactive | inactive | inactive | inactive | inactive
CC(C[N+](C)(C)C)OC(N)=O (stereo not drawn) | inactive | inactive | inactive | inactive | inactive | inactive | inactive | inactive | inactive | inactive | inactive | inactive | inactive | inactive | inactive | inactive | inactive | inactive | inactive | inactive
O=c1n(CCCN2CCN(c3cccc(Cl)c3)CC2)nc2ccccn12 | inactive | inactive | inactive | inactive | inactive | inactive | inactive | inactive | inactive | inactive | inactive | inactive | inactive | inactive | inactive | inactive | inactive | inactive | inactive | inactive
Nc1ccc(S(=O)(=O)Nc2ccnn2-c2ccccc2)cc1 | inactive | inactive | inactive | inactive | inactive | inactive | inactive | inactive | inactive | inactive | inactive | inactive | inactive | inactive | inactive | inactive | inactive | inactive | inactive | inactive
NC(=O)c1cnccn1 | inactive | inactive | inactive | inactive | inactive | inactive | inactive | inactive | inactive | inactive | inactive | inactive | inactive | inactive | inactive | inactive | inactive | inactive | inactive | inactive
OC(CN1CCC(Cc2ccc(F)cc2)CC1)c1ccc(Cl)cc1 (stereo not drawn) | inactive | inactive | inactive | 3.79 µM (active) | – | 1.07 µM (active) | 0.953 µM (active) | 1.9 µM (active) | 2.51 µM (active) | 1.58 µM (active) | – | 1.2 µM (active) | 8.91 µM (active) | 2 µM (active) | 0.794 µM (active) | 1.58 µM (active) | 0.631 µM (active) | 2 µM (active) | 0.355 µM (active) | 1.58 µM (active)
CCCc1nc2c(C)cc(-c3nc4ccccc4n3C)cc2n1Cc1ccc(-c2ccccc2C(=O)O)cc1 | inactive | inactive | inactive | 6.01 µM (active) | – | – | 0.675 µM (active) | – | 5.01 µM (active) | – | inactive | – | 10 µM (active) | – | 1.41 µM (active) | – | 1 µM (active) | 2.51 µM (active) | 0.631 µM (active) | 1.78 µM (active)
CNC[C@H](O)c1cccc(O)c1 | – | inactive | inactive | – | inactive | inactive | inactive | inactive | inactive | inactive | inactive | inactive | inactive | inactive | inactive | inactive | – | inactive | inactive | inactive
